This is an account of results in PubChem BioAssay (NCI).

Test systems include SR leukemia; RPMI-8226 leukemia; OVCAR-8 ovarian; OVCAR-5 ovarian; OVCAR-4 ovarian; SK-OV-3 ovarian; IGROV1 ovarian; OVCAR-3 ovarian; HS 578T breast; NCI/ADR-RES ovarian; T-47D breast; BT-549 breast; MDA-MB-435 melanoma; SW-620 colon; MCF7 breast; HCT-116 colon; HCC-2998 colon; KM12 colon.
What all share (assay): NCI-60 one-dose screen, 48 h (100 = growth as untreated, 0 = no growth, -100 = all killed)
Holding throughout (conditions): 10 µM unless noted

About 83,000 compounds went through this panel and 20% of them were active in at least one assay; those are over-represented in the sample as a whole.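 The test compound was applied at a single concentration to cells in 96-well plates for 48 hours, and percent growth was recorded.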 Unmarked numbers belong to inactive results. Activity calls are given as the source filed them. How the source made its calls: active means growth percent below 10; inactive means the rest.

On to `CCc1ccc(C(c2ccc(CC)cc2)C(Cl)(Cl)CCl)cc1`, for which the growth in the assay with SR leukemia was 103%; in the assay on RPMI-8226 leukemia, 93.6%; in the assay with OVCAR-8 ovarian, 110%; in the assay on OVCAR-5 ovarian, 99.9%; with OVCAR-4 ovarian, 86.9%; in the assay on SK-OV-3 ovarian, 105%. Further, the growth in the assay on IGROV1 ovarian is 76.6%; with OVCAR-3 ovarian it was 86.3%; in the assay with HS 578T breast it was 65.4%; with NCI/ADR-RES ovarian, 91.3%; in the assay on T-47D breast, 77.6%; in the assay on BT-549 breast, 116%. The growth with MDA-MB-435 melanoma is 102%; with SW-620 colon it was 86.8%; in the assay with MCF7 breast it was 106%; in the assay with HCT-116 colon, 76.3%; with HCC-2998 colon, 90.1%; in the assay with KM12 colon, 103%.
As for `S=c1[nH]nc(CSc2ncnc3c2c(-c2ccccc2)cn3-c2ccc(Cl)cc2)o1`, the growth in the assay with SR leukemia was 105%; in the assay with RPMI-8226 leukemia it was 98%; with OVCAR-8 ovarian, 97.5%; in the assay on OVCAR-5 ovarian, 104%; in the assay with OVCAR-4 ovarian it was 95.4%; with SK-OV-3 ovarian, 78.2%. Moreover, the growth in the assay on IGROV1 ovarian was 92.3%; in the assay with OVCAR-3 ovarian, 101%; in the assay on HS 578T breast it was 94.5%; in the assay on NCI/ADR-RES ovarian, 99.3%; in the assay with T-47D breast, 90.6%; in the assay on BT-549 breast, 107%. The growth with MDA-MB-435 melanoma is 104%; with SW-620 colon, 95.2%; in the assay with MCF7 breast it was 93.7%; with HCT-116 colon, 93.8%; in the assay with HCC-2998 colon, 104%; with KM12 colon, 98.7%.
Take `Cc1cc(Nc2nc(N3CCOCC3)nc3ccccc23)n[nH]1`: the growth is 10.8% with SR leukemia; 82.5% with RPMI-8226 leukemia; 104% in the assay on OVCAR-8 ovarian; 88.7% with OVCAR-5 ovarian; 52.5% in the assay on OVCAR-4 ovarian; 20.5% in the assay on SK-OV-3 ovarian. Further, the growth is 30.9% with IGROV1 ovarian; 58.6% with OVCAR-3 ovarian; 16.3% with HS 578T breast; 86.3% in the assay on NCI/ADR-RES ovarian; 72.5% in the assay on T-47D breast; 61.5% with BT-549 breast. Also, the growth in the assay with MDA-MB-435 melanoma is 57.4%; with SW-620 colon, 79.3%; with MCF7 breast, 47.8%; in the assay with HCT-116 colon, 40.1%; in the assay on KM12 colon it was 10.3%.
`Cc1cc(Cl)ccc1Nc1nc(C(F)(F)F)ccc1C(=O)N/N=C/c1ccc(F)cc1`: the growth in the assay with SR leukemia was -30.8% (active); with RPMI-8226 leukemia, -41.5% (active); in the assay with OVCAR-8 ovarian, 23.1%; in the assay with OVCAR-5 ovarian it was 18.6%; with OVCAR-4 ovarian, 5.75% (active); with SK-OV-3 ovarian, 21.3%. Besides, the growth in the assay on IGROV1 ovarian is 8.97% (active); in the assay with OVCAR-3 ovarian, 9.84% (active); with HS 578T breast, 4.52% (active); in the assay with NCI/ADR-RES ovarian, 10.5%; in the assay with T-47D breast, 28.4%; with BT-549 breast, 3.74% (active). For the same compound, the growth in the assay with MDA-MB-435 melanoma was 31.9%; in the assay with SW-620 colon, 12.7%; in the assay with MCF7 breast, -15.2% (active); in the assay on HCT-116 colon it was 8.67% (active); in the assay on HCC-2998 colon, 12.4%; with KM12 colon, 7.78% (active).
As for `CC[C@@H](C)OC(=O)c1nn(C(C)=O)c2ccccc12`, the growth was 110% in the assay on SR leukemia; 107% with RPMI-8226 leukemia; 92.7% in the assay on OVCAR-8 ovarian; 101% with OVCAR-5 ovarian; 103% with OVCAR-4 ovarian; 114% in the assay on SK-OV-3 ovarian. In addition, the growth is 110% with IGROV1 ovarian; 112% in the assay on OVCAR-3 ovarian; 106% with HS 578T breast; 94.2% in the assay on NCI/ADR-RES ovarian; 103% in the assay with T-47D breast; 105% in the assay with BT-549 breast. The growth in the assay on MDA-MB-435 melanoma was 103%; with SW-620 colon, 107%; in the assay with MCF7 breast, 83.6%; in the assay with HCT-116 colon, 104%; in the assay on HCC-2998 colon, 96.4%; in the assay with KM12 colon it was 103%.
As for `NC(CC(=O)O)C(=O)OCc1ccccc1` (stereo unspecified), the growth is 107% with SR leukemia; 98.7% in the assay on RPMI-8226 leukemia; 101% in the assay on OVCAR-8 ovarian; 101% with OVCAR-5 ovarian; 89.6% in the assay with OVCAR-4 ovarian; 82.9% in the assay with SK-OV-3 ovarian. Further, the growth with IGROV1 ovarian was 105%; in the assay on OVCAR-3 ovarian it was 110%; with HS 578T breast, 101%; in the assay with NCI/ADR-RES ovarian it was 101%; with T-47D breast it was 83.8%; with BT-549 breast it was 108%. Also, the growth was 86.3% with MDA-MB-435 melanoma; 107% with SW-620 colon; 104% in the assay with MCF7 breast; 96.9% with HCT-116 colon; 104% in the assay on HCC-2998 colon; 106% in the assay with KM12 colon.
Turning to `Cn1c2ccccc2c2c3c(c4c5ccccc5n(CCCCCC#N)c4c21)C(=O)N(O)C3=O`, the growth in the assay with SR leukemia was 1.39% (active); with RPMI-8226 leukemia, 0.134% (active); in the assay on OVCAR-8 ovarian it was 27.5%; in the assay on OVCAR-5 ovarian, 12.8%; in the assay with OVCAR-4 ovarian, 28.4%; in the assay with SK-OV-3 ovarian, 37.1%. In addition, the growth is 27.6% with IGROV1 ovarian; 6.92% (active) with OVCAR-3 ovarian; 13% in the assay on HS 578T breast; 12.2% with NCI/ADR-RES ovarian; 17.4% with T-47D breast; 18.5% with BT-549 breast. The growth was 20.9% in the assay on MDA-MB-435 melanoma; 14% in the assay on SW-620 colon; 7.79% (active) with MCF7 breast; -19.4% (active) with HCT-116 colon; 25.3% with HCC-2998 colon; 16.6% in the assay on KM12 colon.
On to `COc1ccc(-n2cc(-c3ccccc3)c3c(SCC(=O)N/N=C/c4ccc([N+](=O)[O-])cc4)ncnc32)cc1`, for which the growth was 108% with SR leukemia; 108% with RPMI-8226 leukemia; 103% in the assay on OVCAR-8 ovarian; 99.2% with OVCAR-5 ovarian; 102% in the assay on OVCAR-4 ovarian; 109% with SK-OV-3 ovarian. Moreover, the growth in the assay with IGROV1 ovarian is 108%; in the assay on OVCAR-3 ovarian, 105%; in the assay on HS 578T breast it was 105%; in the assay on NCI/ADR-RES ovarian it was 91.3%; with T-47D breast, 98.7%; with BT-549 breast it was 97.8%. Besides, the growth in the assay with MDA-MB-435 melanoma is 109%; with SW-620 colon, 103%; in the assay with MCF7 breast, 92.5%; in the assay with HCT-116 colon, 105%; in the assay with HCC-2998 colon, 97.7%; in the assay with KM12 colon, 101%.
In the case of `CCOC(=O)CC(C)=N`, the growth is 120% in the assay with SR leukemia; 113% in the assay on RPMI-8226 leukemia; 108% in the assay on OVCAR-8 ovarian; 107% with OVCAR-5 ovarian; 100% with OVCAR-4 ovarian; 111% in the assay on SK-OV-3 ovarian. Further, the growth is 132% with IGROV1 ovarian; 112% in the assay on OVCAR-3 ovarian; 107% in the assay with HS 578T breast; 112% in the assay with NCI/ADR-RES ovarian; 109% in the assay on T-47D breast; 103% in the assay on BT-549 breast. The growth with MDA-MB-435 melanoma was 113%; with SW-620 colon it was 101%; with MCF7 breast it was 95.6%; with HCT-116 colon, 102%; in the assay with HCC-2998 colon it was 117%; in the assay on KM12 colon, 120%.
